A short description of assay [1]: AP1 Signaling Pathway (AID 357; active means well fitted curve in either direction with a large enough effect, not every such curve was filed as active; further: on the % scale 0 is the no-effect control and ±100 the full control effect). The following applies: ME-180 AP-1-bla reporter, EGF-induced, beta-lactamase ratio, 5 h; at 17.2 µM (top of the series) unless noted. In short, it runs like this: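 Titration-series screen for positive or negative modulators of EC50 EGF-induced signaling in ME-180 cells carrying an AP-1-driven beta-lactamase reporter. After 5 hours at 37 degrees Celsius, CCF4 460nm/530nm emission ratio gave %Activity; AC50 values derived.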

Assay [2] deals with Glucocorticoid receptor (Homo sapiens) (UniProt P04150). Description: GR-GFP Redistribution (AID 450;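 active means compounds whose dose series gives a full or clear partial fitted curve of increased nuclear translocation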; further: potency means the concentration at half of the fitted maximal effect).
The target is the same in assay [3]. Kind of assay: GR-EFC Redistribution (AID 451; calls by dose curve; further: potency means the concentration at half of the fitted maximal effect). The following applies: CHO-K1 GR-EFC translocation, beta-gal luminescence, 2 h. In short, it runs like this:
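CHO-K1 cells stably expressing nuclear-localized β-gal enzyme acceptor and GR fused C-terminally to the enzyme donor fragment; ligand-driven nuclear translocation restores β-gal by complementation. Compounds titrated up to 46 uM final, 2 h at 37 °C; luminescence read.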

Assay [4] has as its target 3',5'-cyclic-AMP phosphodiesterase 4B (Homo sapiens) (UniProt Q07343). Description: qHTS Assay for Inhibitors of PDE-IV (AID 607; active means well fitted activation curve with a large enough effect in the main read-out, with a control signal flat, not every such curve was filed as active; further: % of control where 0% means no effect). Summed up: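 ACTOne HEK293 cells carry a modified cAMP-gated CNG channel and express endogenous PDE4; plated 1000 cells/well, compounds up to 22.9 uM final. Membrane-potential dye fluorescence (ex 535/em 590) was read; parental cells received 10 uM forskolin + 100 uM RO 20-1724.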
For orientation: qHTS replaces the single test concentration by a dilution series.

The target of assay [5] is Cytochrome P450 1A2 (Homo sapiens) (UniProt P05177). Kind of assay: p450-cyp1a2 (AID 410; calls by dose curve; further: potency means the concentration at half of the fitted maximal effect;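 on activity change, negative = inhibition: -100% = full effect of reference inhibitor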). In short, it runs like this:
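Read-out is luminescence from luciferin produced by CYP1A2 demethylation of Luciferin-ME (100uM, at Km). Detection reagent stopped the 60 min NADPH-dependent reaction; signals were normalized to 57 uM furafylline.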

Assay [6] is described as follows: NFAT Signaling Pathway (AID 444; active means well fitted curve in either direction with a large enough effect, not every such curve was filed as active;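 further: carbachol stimulus at about its EC50 of 1 µM final; on the % scale 0 is the no-effect control and ±100 the full control effect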). The note with it: Jurkat NFAT-bla M1, carbachol, beta-lactamase ratio, 5 h; at 17.2 µM (top of the series) unless noted. Summed up: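 Jurkat cells carrying an NFAT-driven β-lactamase reporter and co-transfected muscarinic M1 receptor were treated with compound plus carbachol (1 uM final, an EC50 level) for 5 h at 37 °C. CCF4 loading followed for 1 h at RT; 460/530 nm ratio gave %activity.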

A short description of assay [7]: Stat Signaling Pathway (AID 446; active means well fitted curve in either direction with a large enough effect, not every such curve was filed as active;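 further: ME-180 cervical cancer cells given 40 pM IL-6 alongside compound; SIE-controlled beta-lactamase reporter measured as 460/530 nm FRET emission ratio; on the % scale 0 is the no-effect control and ±100 the full control effect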). The note with it: ME-180 (cervical carcinoma) SIE beta-lactamase reporter, IL-6 stimulated, 5 h; at 17.2 µM (top of the series) unless noted. Summed up: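 Compound effects on IL-6-induced STAT reporter activity were measured in ME-180 cells. After overnight culture, cells were co-treated with 40 pM IL-6 for 5 hrs before beta-lactamase substrate loading at room temperature.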

Assay [8] addresses Mitogen-activated protein kinase 10 (Mus musculus) (UniProt Q61831). Description: JNK3 AlphaScreen Assay (AID 530; active means well fitted curve in either direction with a large enough effect, not every such curve was filed as active;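 further: kinase came from lysate of stimulated human HepG2 cells; signal reports phosphorylation of biotinylated GST-cJun 1-79 at Ser73 with 10 µM ATP; on the % scale 0 is the no-effect control and ±100 the full control effect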). Summed up:
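Biotinylated GST-cJun(1-79) served as substrate for JNK3 in HepG2 lysates stimulated with IL-1beta and TNF-alpha. ATP was 10 uM final, pH 7.6. Ser73 phosphorylation was quantified by AlphaScreen (680 nm excitation).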
(In general: Alpha assays give light when donor and acceptor beads are brought close together.)

The target in assay [9] is Cytochrome P450 2C9 (Homo sapiens) (UniProt P11712). Description: qHTS Assay for Inhibitors and Substrates of Cytochrome P450 2C9 (AID 883). Further: on the % scale 0 is the no-effect control and ±100 the full control effect; nearly all actives have a fitted effect of over 60% in size. In short, it runs like this:
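CYP2C9 deoxyluciferin hydroxylation, 37C, 60 min with NADPH regeneration; 10nM enzyme, 100uM Luciferin-H (KM). Glo detection reagent stopped reaction; luminescence normalized to sulphaphenazole (57uM) full inhibition.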

Assay [10] has as its target Cytochrome P450 3A4 (Homo sapiens) (UniProt P08684). Description: qHTS Assay for Inhibitors and Substrates of Cytochrome P450 3A4 (AID 884). Further: on the % scale 0 is the no-effect control and ±100 the full control effect; nearly all actives have a fitted effect of over 50% in size. In short, it runs like this:
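Luminescent readout of luciferin produced by CYP3A4 (20 nM) dealkylation of Luciferin-PPXE, 25 uM (its KM). NADPH-driven reaction ran 60 min at RT after 10 min compound preincubation; data scaled to 57 uM ketoconazole as 100% inhibition.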

Assay [11] concerns the target Cytochrome P450 2D6 (Homo sapiens) (UniProt P10635). Kind of assay: qHTS Assay for Inhibitors and Substrates of Cytochrome P450 2D6 (AID 891).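 Further: luciferin methyl ether substrate demethylated by CYP2D6 with NADPH regeneration; on the % scale 0 is the no-effect control and ±100 the full control effect; nearly all actives have a fitted effect of over 60% in size.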 In short, it runs like this: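 Luminescent read-out of luciferin formed by 5 nM human CYP2D6 demethylating 30 uM Luciferin-ME EGE (Km level) over 60 min at room temperature after NADPH regeneration addition. Data normalized to full inhibition by 1.43 uM quinidine.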

Assay [12] deals with Cytochrome P450 2C19 (Homo sapiens) (UniProt P33261). Kind of assay: qHTS Assay for Inhibitors and Substrates of Cytochrome P450 2C19 (AID 899). Further: on the % scale 0 is the no-effect control and ±100 the full control effect; nearly all actives have a fitted effect of over 60% in size. In short, it runs like this:
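In 50mM KPO4, the reaction held 5nM enzyme and KM-level (10uM) Luciferin-H EGE; it ran 60 min at 37C after NADPH regeneration and a 10 min compound preincubation. Luminescence values were scaled to 57uM ketoconazole as complete inhibition.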

In assay [13] the target is Pyruvate kinase (Leishmania mexicana) (UniProt Q27686). Description: qHTS Validation Assay for Inhibitors of Leishmania Mexicana Pyruvate Kinase (AID 945). Further: potency means the concentration at half of the fitted maximal effect.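 On activity change, negative = inhibition: 0% = DMSO only neutral control wells.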 Summed up: (§1)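 Compounds are tested as eight-point concentration series. Reactions contain 0.2 nM LmPYK E451W, 0.5 mM PEP, 0.1 mM ADP, 7 mM MgCl2 and 50 mM KCl at pH 7.2, run 1 h at room temperature, then read by PKLight luminescence.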

The target of assay [14] is Pyruvate kinase PKM (Homo sapiens) (UniProt P14618). Kind of assay: qHTS Assay for Inhibitors of Human Muscle Pyruvate Kinase (AID 958). Summed up:
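Compound pinned into substrate mix (0.5 mM PEP, 0.1 mM ADP), then 0.1 nM PKM2 added; 1 h, RT. Stop/detection luciferase reagent added, luminescence read. Normalized to no-inhibition and no-enzyme or reference-inhibitor controls.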

The target in assay [15] is Pyruvate kinase (Leishmania mexicana) (UniProt Q27686). Kind of assay: qHTS Validation Assay for Activators of Leishmania Mexicana Pyruvate Kinase (AID 959). In short, it runs like this: as §1
In assay [16] the target is Alpha-galactosidase A (Homo sapiens) (UniProt P06280). Kind of assay: Counterscreen for Glucocerebrosidase Inhibitors: qHTS Assay for Human alpha-Galactosidase at pH 4.5 (AID 992). Further: 0% is about no effect. In short, it runs like this: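 Citrate buffer pH 4.5, Tween-20 0.005%. Enzyme 2 nM, substrate 80 uM, 20 min RT. Stop pH 10. Fluorescence Ex 365/Em 440. AC50 by Hill fit.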
For orientation: The purpose of a counterscreen is to sort out artefacts and off-target activity.

Assay [17] addresses alpha-glucosidase (Oryza sativa, rice) (UniProt Q653V4). Description: Counterscreen for Glucocerebrosidase Inhibitors: qHTS Assay for Rice alpha-Glucosidase at pH 5.0 (AID 997).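 Further: 0% = full activity with enzyme and -100% = basal without enzyme.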 In short, it runs like this: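 Endpoint fluorogenic assay at pH 5.0: compounds (0.7 nM to 77 uM) titrated against 4 nM rice enzyme and 400 uM 4-MU-alpha-glucoside for 20 min at room temperature; NaOH/glycine stop, read ex 365/em 440 nm, Hill-fitted AC50.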

Assay [18] has as its target Cytochrome P450 3A4 (Homo sapiens) (UniProt P08684). Kind of assay: qHTS Assay for Activators of Cytochrome P450 3A4 (AID 885). Further: nearly all actives have a fitted effect of over 65% in size. In short, it runs like this: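 CYP3A4 activity: Luciferin-PPXE O-dealkylation, 25uM substrate, 200mM KPO4, RT throughout. Read-out is luciferase luminescence; higher values reflect activation.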
Assay [19] deals with Pyruvate kinase PKM (Homo sapiens) (UniProt P14618). Kind of assay: qHTS Assay for Activators of Human Muscle Pyruvate Kinase (AID 954; active means well fitted curve in the direction sought with a large enough effect, not every such curve was filed as active;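 further: 0% = uninhibited enzyme and -100% = no enzyme or full thiadiazolimine inhibition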). Summed up:
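A coupled luminescent readout tracked ATP made from ADP by purified PKM2. Final conditions included 0.1 nM enzyme, PEP and ADP at 0.5 and 0.1 mM, pH 7.2 imidazole buffer with BSA, and a one-hour room-temperature reaction.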

Unmarked numbers belong to inactive results. Inconclusive results are not listed. Calls of active or inactive are those of the source. Unless noted, the call rests on the fitted dose curve; in most records, active means well fitted curve in the direction sought with a large enough effect; inconclusive means small, poorly fitted or top-dose-only effect, or another doubt; inactive means no such curve, though single readings can be large; an effect the other way counts as inactive or inconclusive. A value given as a limit tells only on which side of the number the result lay.

Sequence of 3',5'-cyclic-AMP phosphodiesterase 4B (Homo sapiens) (Q07343 whole entry, looked up): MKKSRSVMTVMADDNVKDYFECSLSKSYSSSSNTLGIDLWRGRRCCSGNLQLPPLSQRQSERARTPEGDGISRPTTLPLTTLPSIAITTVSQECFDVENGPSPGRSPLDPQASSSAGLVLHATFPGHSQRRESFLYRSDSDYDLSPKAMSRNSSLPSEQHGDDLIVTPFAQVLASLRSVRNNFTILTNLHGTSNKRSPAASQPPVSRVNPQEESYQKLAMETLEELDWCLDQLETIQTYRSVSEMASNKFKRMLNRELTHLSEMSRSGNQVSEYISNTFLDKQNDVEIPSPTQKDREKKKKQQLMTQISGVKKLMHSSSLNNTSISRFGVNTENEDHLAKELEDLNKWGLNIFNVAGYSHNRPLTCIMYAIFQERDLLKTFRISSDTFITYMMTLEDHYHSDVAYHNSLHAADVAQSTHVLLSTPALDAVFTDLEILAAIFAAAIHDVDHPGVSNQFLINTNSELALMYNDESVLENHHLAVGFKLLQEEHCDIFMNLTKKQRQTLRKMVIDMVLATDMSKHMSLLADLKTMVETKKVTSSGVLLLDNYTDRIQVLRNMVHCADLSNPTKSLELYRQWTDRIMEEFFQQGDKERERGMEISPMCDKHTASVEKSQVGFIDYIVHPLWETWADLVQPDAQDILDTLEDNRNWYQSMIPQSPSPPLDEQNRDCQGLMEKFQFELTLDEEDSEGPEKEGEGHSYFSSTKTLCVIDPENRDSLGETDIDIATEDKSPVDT
Sequence of Pyruvate kinase (Leishmania mexicana) (Q27686 2-499 E452W): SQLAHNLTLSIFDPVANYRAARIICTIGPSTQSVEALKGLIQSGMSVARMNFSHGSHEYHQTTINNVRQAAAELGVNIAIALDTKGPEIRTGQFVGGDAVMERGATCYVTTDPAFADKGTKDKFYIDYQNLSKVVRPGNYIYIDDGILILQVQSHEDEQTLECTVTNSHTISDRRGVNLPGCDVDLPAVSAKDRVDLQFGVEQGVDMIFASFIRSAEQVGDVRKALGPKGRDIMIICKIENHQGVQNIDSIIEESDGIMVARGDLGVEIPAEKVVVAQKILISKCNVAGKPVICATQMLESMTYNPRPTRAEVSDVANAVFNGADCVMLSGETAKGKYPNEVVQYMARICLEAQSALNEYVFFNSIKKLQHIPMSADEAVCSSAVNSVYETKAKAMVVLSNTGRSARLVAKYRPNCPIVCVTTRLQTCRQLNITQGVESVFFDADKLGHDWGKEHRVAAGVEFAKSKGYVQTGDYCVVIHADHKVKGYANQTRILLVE
Sequence of Cytochrome P450 1A2 (Homo sapiens) (P05177 whole entry, looked up): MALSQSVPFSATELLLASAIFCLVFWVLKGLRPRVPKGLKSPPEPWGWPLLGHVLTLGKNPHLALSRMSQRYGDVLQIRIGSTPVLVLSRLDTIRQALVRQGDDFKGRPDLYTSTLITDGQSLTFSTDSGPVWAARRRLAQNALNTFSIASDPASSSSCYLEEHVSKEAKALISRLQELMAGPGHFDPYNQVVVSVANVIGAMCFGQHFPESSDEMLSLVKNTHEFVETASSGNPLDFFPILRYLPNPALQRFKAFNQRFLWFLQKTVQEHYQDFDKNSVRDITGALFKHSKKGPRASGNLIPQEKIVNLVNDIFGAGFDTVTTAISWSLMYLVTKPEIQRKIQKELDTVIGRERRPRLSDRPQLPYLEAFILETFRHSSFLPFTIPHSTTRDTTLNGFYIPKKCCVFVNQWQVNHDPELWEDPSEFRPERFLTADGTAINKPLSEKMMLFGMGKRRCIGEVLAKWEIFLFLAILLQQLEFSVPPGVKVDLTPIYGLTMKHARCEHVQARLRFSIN
Sequence of Glucocorticoid receptor (Homo sapiens) (P04150 whole entry, looked up): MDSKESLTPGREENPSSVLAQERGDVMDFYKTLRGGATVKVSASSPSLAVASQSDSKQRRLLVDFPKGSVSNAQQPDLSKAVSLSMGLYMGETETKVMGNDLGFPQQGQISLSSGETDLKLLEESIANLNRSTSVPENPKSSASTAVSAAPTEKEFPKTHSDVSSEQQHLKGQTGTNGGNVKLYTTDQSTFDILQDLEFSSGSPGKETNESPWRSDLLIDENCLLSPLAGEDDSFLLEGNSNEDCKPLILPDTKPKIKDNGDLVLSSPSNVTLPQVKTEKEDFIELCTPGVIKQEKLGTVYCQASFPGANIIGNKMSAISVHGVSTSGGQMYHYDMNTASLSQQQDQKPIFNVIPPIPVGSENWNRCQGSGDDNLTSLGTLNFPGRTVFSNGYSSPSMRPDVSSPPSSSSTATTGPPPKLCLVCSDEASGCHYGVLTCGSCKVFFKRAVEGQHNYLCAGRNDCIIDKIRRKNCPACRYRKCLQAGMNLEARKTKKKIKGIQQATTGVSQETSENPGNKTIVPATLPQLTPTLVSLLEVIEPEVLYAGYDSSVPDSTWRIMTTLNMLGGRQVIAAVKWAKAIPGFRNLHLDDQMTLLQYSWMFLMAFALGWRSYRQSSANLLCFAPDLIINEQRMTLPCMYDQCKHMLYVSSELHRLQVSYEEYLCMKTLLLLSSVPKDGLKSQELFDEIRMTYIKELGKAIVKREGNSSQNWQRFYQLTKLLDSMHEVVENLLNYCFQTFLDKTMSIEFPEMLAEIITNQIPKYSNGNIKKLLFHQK
Sequence of Pyruvate kinase PKM (Homo sapiens) (P14618 whole entry, looked up): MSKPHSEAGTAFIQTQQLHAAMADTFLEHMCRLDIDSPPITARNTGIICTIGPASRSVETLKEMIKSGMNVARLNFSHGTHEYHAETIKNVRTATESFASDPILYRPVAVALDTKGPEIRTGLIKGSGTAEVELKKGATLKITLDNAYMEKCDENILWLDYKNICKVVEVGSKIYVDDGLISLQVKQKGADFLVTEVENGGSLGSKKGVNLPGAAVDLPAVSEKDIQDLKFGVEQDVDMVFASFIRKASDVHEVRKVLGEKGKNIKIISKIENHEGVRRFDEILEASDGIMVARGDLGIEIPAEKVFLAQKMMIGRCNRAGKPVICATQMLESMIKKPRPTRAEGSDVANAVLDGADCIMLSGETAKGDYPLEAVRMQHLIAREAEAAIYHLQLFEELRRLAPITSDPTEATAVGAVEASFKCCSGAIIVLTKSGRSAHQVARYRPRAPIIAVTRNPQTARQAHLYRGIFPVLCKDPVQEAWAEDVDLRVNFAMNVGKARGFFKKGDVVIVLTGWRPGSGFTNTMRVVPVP
Sequence of Alpha-galactosidase A (Homo sapiens) (P06280 whole entry, looked up): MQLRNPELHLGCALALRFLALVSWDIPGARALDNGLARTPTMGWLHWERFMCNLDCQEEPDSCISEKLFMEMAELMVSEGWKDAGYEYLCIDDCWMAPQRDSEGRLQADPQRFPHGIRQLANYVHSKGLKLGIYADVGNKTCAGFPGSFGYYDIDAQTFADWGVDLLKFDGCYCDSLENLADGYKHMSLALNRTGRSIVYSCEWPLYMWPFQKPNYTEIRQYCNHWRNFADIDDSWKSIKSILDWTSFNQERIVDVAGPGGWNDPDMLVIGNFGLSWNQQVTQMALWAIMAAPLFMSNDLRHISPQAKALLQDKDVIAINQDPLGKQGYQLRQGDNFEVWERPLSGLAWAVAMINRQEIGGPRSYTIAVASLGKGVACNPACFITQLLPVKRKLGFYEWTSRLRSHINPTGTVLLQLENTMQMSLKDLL
Sequence of Cytochrome P450 3A4 (Homo sapiens) (P08684 whole entry, looked up): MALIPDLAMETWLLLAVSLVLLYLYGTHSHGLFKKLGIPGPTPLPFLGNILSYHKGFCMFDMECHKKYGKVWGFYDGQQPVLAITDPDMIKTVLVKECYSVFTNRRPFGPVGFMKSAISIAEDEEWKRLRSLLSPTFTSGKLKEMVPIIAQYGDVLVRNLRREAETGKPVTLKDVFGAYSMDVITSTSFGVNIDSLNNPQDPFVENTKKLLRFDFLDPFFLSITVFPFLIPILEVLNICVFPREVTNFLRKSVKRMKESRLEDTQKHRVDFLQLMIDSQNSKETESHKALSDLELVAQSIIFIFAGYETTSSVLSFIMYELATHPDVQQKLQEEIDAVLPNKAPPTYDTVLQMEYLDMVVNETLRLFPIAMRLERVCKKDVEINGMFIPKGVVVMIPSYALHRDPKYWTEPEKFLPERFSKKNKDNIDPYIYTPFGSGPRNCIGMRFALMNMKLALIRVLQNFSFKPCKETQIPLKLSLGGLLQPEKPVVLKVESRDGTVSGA
Sequence of Cytochrome P450 2C9 (Homo sapiens) (P11712 whole entry, looked up): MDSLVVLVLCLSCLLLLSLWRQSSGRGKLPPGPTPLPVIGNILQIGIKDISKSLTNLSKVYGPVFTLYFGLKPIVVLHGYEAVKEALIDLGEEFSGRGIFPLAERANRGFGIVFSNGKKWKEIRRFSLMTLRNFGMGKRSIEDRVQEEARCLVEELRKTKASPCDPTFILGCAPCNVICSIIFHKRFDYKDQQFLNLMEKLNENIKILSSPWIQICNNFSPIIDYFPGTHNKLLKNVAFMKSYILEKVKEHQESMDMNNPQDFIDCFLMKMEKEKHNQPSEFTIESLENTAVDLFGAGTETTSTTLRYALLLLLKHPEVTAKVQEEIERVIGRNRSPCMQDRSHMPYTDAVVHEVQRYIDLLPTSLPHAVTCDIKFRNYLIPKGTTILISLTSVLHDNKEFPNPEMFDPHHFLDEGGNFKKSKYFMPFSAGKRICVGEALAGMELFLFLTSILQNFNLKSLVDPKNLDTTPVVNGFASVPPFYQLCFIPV
Sequence of Cytochrome P450 2D6 (Homo sapiens) (P10635 whole entry, looked up): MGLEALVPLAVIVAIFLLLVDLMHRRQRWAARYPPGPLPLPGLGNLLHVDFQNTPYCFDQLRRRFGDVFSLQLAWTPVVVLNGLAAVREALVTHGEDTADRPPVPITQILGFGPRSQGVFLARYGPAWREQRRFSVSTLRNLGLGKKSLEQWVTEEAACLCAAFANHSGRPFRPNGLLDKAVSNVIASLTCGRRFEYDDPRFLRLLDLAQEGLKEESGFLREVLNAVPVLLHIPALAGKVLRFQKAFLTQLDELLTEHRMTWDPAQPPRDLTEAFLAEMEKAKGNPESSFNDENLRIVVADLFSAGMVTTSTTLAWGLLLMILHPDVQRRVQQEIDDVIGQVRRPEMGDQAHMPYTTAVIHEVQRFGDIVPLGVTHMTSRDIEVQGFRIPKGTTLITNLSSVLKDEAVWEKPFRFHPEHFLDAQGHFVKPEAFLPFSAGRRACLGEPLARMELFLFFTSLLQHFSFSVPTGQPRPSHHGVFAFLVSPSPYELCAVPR

As to `CCOc1ccc2c(ccc(/C=C\c3cc(C)c4cccnc4c3O)[n+]2C)c1`, the activity change, negative = inhibition in [1] is -9.14% [at 7.69 µM]. The Potency is above 46 µM in [2] and above 9.22 µM in assay [3]. The Potency entry in assay [4] was “inactive”.
With `CCc1cccc2c(-c3ccccc3)c3c(nc12)OCC3`, the Potency in [5] is 0.316 µM (active).
Turning to `Nc1ncnc2c1ncn2[C@@H]1O[C@@H](COP(=O)(O)OP(=O)(O)OP(=O)(O)OP(=O)(O)OC[C@@H]2O[C@@H](n3cnc4c(N)ncnc43)[C@@H](O)[C@H]2O)[C@H](O)[C@@H]1O`, the Potency result in assay [5], in [8], in [4], in assay [9], in [10] and in [11] was “inactive” throughout. Further, the Potency entry in [12], in assay [13] and in assay [14] was “inactive” each time. Also, in assay [6], the activity change, negative = inhibition is -0.343% [at 38 µM]. Also, the activity, negative = inhibition in assay [7] was 32% [at 38 µM]. Further, the Potency in [2] was above 46 µM; in assay [3] it was above 46 µM; in [15] it was 12.6 µM (active). Further, the compound was classed as inactive in assay [16] and in assay [17].
For the compound `COc1cccc2c1C(=O)c1c(O)c3c(c(O)c1C2=O)C[C@](O)(C(=O)CO)C[C@H]3O[C@@H]1C[C@H](N)[C@H](O)[C@H](C)O1`, the Potency result in assay [5] and in [4] was “inactive” in each case. Also, the activity, negative = inhibition in assay [7] was 92.4% [activator] (active). Moreover, the Potency in assay [2] and in [3] was above 20.6 µM each time.
`C=CCNC(=O)C(C#N)c1nc2ccccc2nc1N1CCCCCC1` (stereo not drawn): the activity change, negative = inhibition in assay [1] was -18.4%. Moreover, the Potency in [2] is above 20.6 µM.
`Oc1cc(O)cc(/C=C\c2ccc(O)c(O)c2)c1`: the Potency in assay [5] is 5.01 µM (active); in assay [2], above 46 µM; in assay [3] it was above 46 µM; in [13], 1.26 µM (active); in [14] it was 2.51 µM (active). The activity change, negative = inhibition in assay [6] was 5.18% [at 38 µM]. Further, the Potency result in assay [8], in assay [4], in [18] and in [15] was “inactive” throughout. The compound was called inactive in assay [19], in assay [16] and in assay [17].
With `N#CCSc1nc2c(cc1C#N)CCCCCC2`, the activity change, negative = inhibition in [1] was -14.6%. For the same compound, the Potency in [2] is above 20.6 µM.

These data come from PubChem BioAssay (NCATS).
